# Assay results reported in PubChem BioAssay (NCI).
# This is part of a sample that, as a whole, favours compounds with a hit. Of some 79,000 tested, about 15% had one in any assay. Unmarked numbers belong to inactive results. Activity calls are given as the source filed them. Rule as the data show it: active = growth inhibition above about 70%; inactive = the rest.
# How the values were obtained:
# [1] = NCI Yeast Anticancer Drug Screen. Data for the rad52 strain (AID 147);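 also: 0% = growth of vehicle-treated control cultures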; details: S. cerevisiae rad52 mutant growth inhibition, stronger effect = higher value
# Summary of the method: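 Compounds are applied to a genetically defined yeast strain lacking normal DNA damage repair, and inhibition of growth is expressed relative to cultures given vehicle only.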
# [2] = NCI Yeast Anticancer Drug Screen. Data for the wt1 strain (AID 149);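 also: 0% = growth of vehicle-treated wt1 cultures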; details: S. cerevisiae wt1 strain (SPY 50644) growth inhibition, stronger effect = higher value
# Summary of the method: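 wt1 strain grown with compound or vehicle; inhibition taken from the growth difference.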
# [3] = NCI Yeast Anticancer Drug Screen. Data for the rad50EPP+ strain (AID 151);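 also: 0% = growth of vehicle-treated control cultures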; details: S. cerevisiae rad50 mutant strain, stronger effect = higher value
# Summary of the method: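 Compounds were applied to the rad50EPP+ yeast strain, which bears a defined DNA repair alteration, and growth inhibition was determined relative to vehicle-treated cultures.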
# [4] = NCI Yeast Anticancer Drug Screen. Data for the rad50 strain (AID 155);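 also: 0% = growth of vehicle-only cultures of the same strain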; details: S. cerevisiae rad50 strain growth inhibition, stronger effect = higher value
# Summary of the method: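 DNA repair mutant yeast, compound exposure, growth read-out; inhibition is taken relative to vehicle.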
# [5] = NCI Yeast Anticancer Drug Screen. Data for the mec2-1 strain (AID 157); details: S. cerevisiae mec2-1 strain, stronger effect = higher value
# Summary of the method: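 Strain: mec2-1 (DNA repair/cell cycle alteration). Compound exposure, then growth measured; inhibition expressed relative to vehicle.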
# [6] = NCI Yeast Anticancer Drug Screen. Data for the rad14 strain (AID 159);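 also: 0% = growth of vehicle-treated control cultures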; details: S. cerevisiae rad14 strain growth inhibition, stronger effect = higher value
# Summary of the method: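 DNA repair-defective yeast, compound-exposed; % growth inhibition derived by comparison with vehicle-treated controls.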
# [7] = NCI Yeast Anticancer Drug Screen. Data for the sgs1 mgt1 strain (AID 161);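 also: 0% = growth of cultures given vehicle only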; details: S. cerevisiae sgs1 mgt1 strain, stronger effect = higher value
# Summary of the method: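 Mutant yeast exposed to compound; growth scored against vehicle-only wells.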
# [8] = NCI Yeast Anticancer Drug Screen. Data for the CLN2oe strain (AID 163);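 also: 0% = growth of vehicle-only control cultures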; details: S. cerevisiae CLN2oe strain, stronger effect = higher value
# Summary of the method: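 Growth of a genetically modified yeast strain is measured after compound exposure and compared with cultures given vehicle alone.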
# [9] = NCI Yeast Anticancer Drug Screen. Data for the cln2 rad14 strain (AID 165);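 also: 0% = growth equal to vehicle treated cultures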; details: S. cerevisiae cln2 rad14 strain, stronger effect = higher value
# Summary of the method: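 Compounds are applied to the cln2 rad14 yeast strain, and growth is then compared with that of vehicle-treated cultures to give inhibition.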
# [10] = NCI Yeast Anticancer Drug Screen. Data for the bub3 strain (AID 167); details: S. cerevisiae bub3 mutant strain, stronger effect = higher value
# Summary of the method: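 In this screen, a yeast mutant lacking normal mitotic checkpoint function is challenged with compound. Relative growth versus vehicle gives the inhibition value.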
# [11] = NCI Yeast Anticancer Drug Screen. Data for the wt2 strain (AID 169);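 also: 0% = growth of vehicle-treated yeast cultures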; details: S. cerevisiae wt2 strain growth inhibition, stronger effect = higher value
# Summary of the method: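 This strain belongs to a panel of yeast strains with defined genetic alterations in DNA damage repair or cell cycle control. Compounds are applied, and growth inhibition is measured against vehicle-treated cultures.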
# [12] = NCI Yeast Anticancer Drug Screen. Data for the mlh1 strain (AID 171);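 also: 0% = growth of vehicle-treated control cultures of the same strain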; details: S. cerevisiae mlh1 strain growth inhibition, stronger effect = higher value
# Summary of the method: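 Growth of the mutant yeast strain after compound exposure, expressed as inhibition relative to vehicle-only controls.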
# [13] = NCI Yeast Anticancer Drug Screen. Data for the sgs1 strain (AID 173);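 also: 0% = growth of vehicle-only control cultures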; details: S. cerevisiae sgs1 mutant, stronger effect = higher value
# Summary of the method: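 Growth of a yeast strain bearing a defined genetic alteration is measured after compound treatment. Inhibition is expressed relative to vehicle-only controls.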
# [14] = NCI Yeast Anticancer Drug Screen. Data for the mlh1 rad18 strain (AID 175); details: S. cerevisiae mlh1 rad18 strain growth inhibition, stronger effect = higher value
# Summary of the method: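 Read-out is yeast growth inhibition, calculated against vehicle-only controls. The compound was applied to a strain engineered with DNA damage repair alterations.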
# [15] = NCI Yeast Anticancer Drug Screen. Data for the rad18 strain (AID 177); details: S. cerevisiae rad18 mutant growth inhibition, stronger effect = higher value
# Summary of the method: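 Growth of the mutant yeast strain after compound exposure, normalised to vehicle-only cultures.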
# [16] = at 5.0 µM (retest, dose inferred, filed as 0.5)
# [17] = at 50.0 µM (retest, dose inferred, filed as 5.0)
structure (smiles),measurement,setting,value
CN1Cc2ccccc2/C=C\c2ccccc21,growth inhibition,[1]; at 1.2 µM,-3%
same,growth inhibition,[1]; at 3.7 µM,-4%
same,growth inhibition,[1]; at 11.0 µM,-1%
same,growth inhibition,[1]; at 33.0 µM,25%
same,growth inhibition,[1]; at 100.0 µM,39%
same,growth inhibition,[2]; at 1.2 µM,-3%
same,growth inhibition,[2]; at 3.7 µM,-2%
same,growth inhibition,[2]; at 11.0 µM,-3%
same,growth inhibition,[2]; at 33.0 µM,-4%
same,growth inhibition,[2]; at 100.0 µM,7%
same,growth inhibition,[3]; at 1.2 µM,0%
same,growth inhibition,[3]; at 3.7 µM,9%
same,growth inhibition,[3]; at 11.0 µM,23%
same,growth inhibition,[3]; at 33.0 µM,36%
same,growth inhibition,[3]; at 100.0 µM,71% (active)
same,growth inhibition,[4]; at 1.2 µM,-6%
same,growth inhibition,[4]; at 3.7 µM,-10%
same,growth inhibition,[4]; [16],-123%
same,growth inhibition,[4]; at 11.0 µM,-1%
same,growth inhibition,[4]; at 33.0 µM,49%
same,growth inhibition,[4]; [17],92% (active)
same,growth inhibition,[4]; at 50.0 µM,24.8%
same,growth inhibition,[4]; at 100.0 µM,64%
same,growth inhibition,[5]; at 1.2 µM,1%
same,growth inhibition,[5]; at 3.7 µM,2%
same,growth inhibition,[5]; [16],-47%
same,growth inhibition,[5]; at 11.0 µM,1%
same,growth inhibition,[5]; at 33.0 µM,1%
same,growth inhibition,[5]; [17],67%
same,growth inhibition,[5]; at 50.0 µM,34.3%
same,growth inhibition,[5]; at 100.0 µM,-3%
same,growth inhibition,[6]; at 1.2 µM,-3%
same,growth inhibition,[6]; at 3.7 µM,-2%
same,growth inhibition,[6]; at 11.0 µM,1%
same,growth inhibition,[6]; at 33.0 µM,14%
same,growth inhibition,[6]; at 100.0 µM,43%
same,growth inhibition,[7]; [16],-57%
same,growth inhibition,[7]; [17],90% (active)
same,growth inhibition,[7]; at 50.0 µM,-5.4%
same,growth inhibition,[8]; at 1.2 µM,0%
same,growth inhibition,[8]; at 3.7 µM,2%
same,growth inhibition,[8]; at 11.0 µM,3%
same,growth inhibition,[8]; at 33.0 µM,2%
same,growth inhibition,[8]; at 100.0 µM,3%
same,growth inhibition,[9]; [16],-57%
same,growth inhibition,[9]; [17],18%
same,growth inhibition,[9]; at 50.0 µM,-30.4%
same,growth inhibition,[10]; at 1.2 µM,-2%
same,growth inhibition,[10]; at 3.7 µM,-1%
same,growth inhibition,[10]; [16],-66%
same,growth inhibition,[10]; at 11.0 µM,1%
same,growth inhibition,[10]; at 33.0 µM,12%
same,growth inhibition,[10]; [17],87% (active)
same,growth inhibition,[10]; at 50.0 µM,-15.8%
same,growth inhibition,[10]; at 100.0 µM,35%
same,growth inhibition,[11]; at 1.2 µM,0%
same,growth inhibition,[11]; at 3.7 µM,1%
same,growth inhibition,[11]; at 11.0 µM,0%
same,growth inhibition,[11]; at 33.0 µM,-4%
same,growth inhibition,[11]; at 100.0 µM,25%
same,growth inhibition,[12]; at 1.2 µM,9%
same,growth inhibition,[12]; at 3.7 µM,1%
same,growth inhibition,[12]; at 11.0 µM,-1%
same,growth inhibition,[12]; at 33.0 µM,-3%
same,growth inhibition,[12]; at 100.0 µM,33%
same,growth inhibition,[13]; at 1.2 µM,2%
same,growth inhibition,[13]; at 3.7 µM,3%
same,growth inhibition,[13]; at 11.0 µM,2%
same,growth inhibition,[13]; at 33.0 µM,23%
same,growth inhibition,[13]; at 100.0 µM,58%
same,growth inhibition,[14]; [16],-109%
same,growth inhibition,[14]; [17],89% (active)
same,growth inhibition,[14]; at 50.0 µM,22.6%
same,growth inhibition,[15]; at 1.2 µM,0%
same,growth inhibition,[15]; at 3.7 µM,2%
same,growth inhibition,[15]; at 11.0 µM,15%
same,growth inhibition,[15]; at 33.0 µM,47%
same,growth inhibition,[15]; at 100.0 µM,78% (active)
CC/C(=C(\c1ccccc1)c1ccc(OCCN(C)C)cc1)c1ccccc1,growth inhibition,[1]; at 1.2 µM,15%
same,growth inhibition,[1]; at 3.7 µM,11%
same,growth inhibition,[1]; at 11.0 µM,38%
same,growth inhibition,[1]; at 33.0 µM,98% (active)
same,growth inhibition,[1]; at 100.0 µM,98% (active)
same,growth inhibition,[2]; at 1.2 µM,8%
same,growth inhibition,[2]; at 3.7 µM,-8%
same,growth inhibition,[2]; at 11.0 µM,22%
same,growth inhibition,[2]; at 33.0 µM,98% (active)
same,growth inhibition,[2]; at 100.0 µM,50%
same,growth inhibition,[3]; at 1.2 µM,12%
same,growth inhibition,[3]; at 3.7 µM,2%
same,growth inhibition,[3]; at 11.0 µM,1%
same,growth inhibition,[3]; at 33.0 µM,97% (active)
same,growth inhibition,[3]; at 100.0 µM,97% (active)
same,growth inhibition,[4]; at 1.2 µM,9%
same,growth inhibition,[4]; at 3.7 µM,21%
same,growth inhibition,[4]; [16],44%
same,growth inhibition,[4]; at 11.0 µM,64%
same,growth inhibition,[4]; at 33.0 µM,98% (active)
same,growth inhibition,[4]; [17],99% (active)
same,growth inhibition,[4]; at 50.0 µM,90% (active)
same,growth inhibition,[4]; at 100.0 µM,97% (active)
same,growth inhibition,[5]; at 1.2 µM,-9%
same,growth inhibition,[5]; at 3.7 µM,-11%
same,growth inhibition,[5]; [16],46%
same,growth inhibition,[5]; at 11.0 µM,46%
same,growth inhibition,[5]; at 33.0 µM,98% (active)
same,growth inhibition,[5]; [17],99% (active)
same,growth inhibition,[5]; at 50.0 µM,93.4% (active)
same,growth inhibition,[5]; at 100.0 µM,97% (active)
same,growth inhibition,[6]; at 1.2 µM,-26%
same,growth inhibition,[6]; at 3.7 µM,-9%
same,growth inhibition,[6]; at 11.0 µM,89% (active)
same,growth inhibition,[6]; at 33.0 µM,97% (active)
same,growth inhibition,[6]; at 100.0 µM,96% (active)
same,growth inhibition,[7]; [16],-12%
same,growth inhibition,[7]; [17],98% (active)
same,growth inhibition,[7]; at 50.0 µM,92.8% (active)
same,growth inhibition,[8]; at 1.2 µM,4%
same,growth inhibition,[8]; at 3.7 µM,14%
same,growth inhibition,[8]; at 11.0 µM,82% (active)
same,growth inhibition,[8]; at 33.0 µM,98% (active)
same,growth inhibition,[8]; at 100.0 µM,97% (active)
same,growth inhibition,[9]; [16],30%
same,growth inhibition,[9]; [17],99% (active)
same,growth inhibition,[9]; at 50.0 µM,92% (active)
same,growth inhibition,[10]; at 1.2 µM,5%
same,growth inhibition,[10]; at 3.7 µM,10%
same,growth inhibition,[10]; [16],24%
same,growth inhibition,[10]; at 11.0 µM,38%
same,growth inhibition,[10]; at 33.0 µM,98% (active)
same,growth inhibition,[10]; [17],92% (active)
same,growth inhibition,[10]; at 50.0 µM,91.5% (active)
same,growth inhibition,[10]; at 100.0 µM,98% (active)
same,growth inhibition,[11]; at 1.2 µM,-9%
same,growth inhibition,[11]; at 3.7 µM,-15%
same,growth inhibition,[11]; at 11.0 µM,55%
same,growth inhibition,[11]; at 33.0 µM,98% (active)
same,growth inhibition,[11]; at 100.0 µM,97% (active)
